According to PubChem BioAssay (EPA / NIEHS):
“And” between values parts separate entries of the source, which are not always exact repeats. Equal values may be shown once. The source made the active and inactive calls. The calls were made as follows: active = hit-call score of the fitted dose curve at least 0.9, where 1 is the maximum; inactive = score below 0.9.

read-out: Insulin-like growth factor-binding protein 1 (IGFBP1), IGFBP1 (gene 3484); experiment: LTEA_HepaRG_IGFBP1: Life Technologies and Expression Analysis (LTEA) Assay for Insulin-like growth factor-binding protein 1 (IGFBP1) using HepaRG (AID 2283508); conditions: mRNA level, 48 h; actives raise or lower the signal
Description: LTEA_HepaRG is a cell based, multiplexed-readout assay that uses HepaRG, a human liver cell line, with measurements taken at 48 hours after chemical dosing on a 96-well plate.LTEA_HepaRG_IGFBP1 is one of 102 assay component(s) measured in the LTEA HepaRG cell culture assay. It is a marker of Cell proliferation, survival, death.Data from the assay component LTEA_HepaRG_IGFBP1 was analyzed into 1 endpoint. This assay endpoint, LTEA_HepaRG_IGFBP1, was analyzed with bidirectional fitting relative to DMSO as the negative control and baseline of activity. Using a type of inducible reporter, measures of mRNA induction for gain or loss-of-signal activity can be used to understand regulation of transcription factor activity. To generalize the intended target to other relatable targets, this assay endpoint is annotated to the transporter intended target family, where the subfamily is hormone carrier protein.
A total of 1060 chemcials from the ToxCast library were tested in eight-point concentration-response experiments. Cell culture and cytotoxicity assays were conducted at Thermo Fisher Scientific's Custom Services facility (Madison, WI). A single lot of human HepaRG cells (Thermo Fisher Scientific, Frederick, MD) was used for the cell culture experiments. 96-well format collagen type I coated plates of human HepaRG cells were prepared using established methods. Briefly, cryopreserved HepaRG cells were thawed, plated at a density of approximately 100,000 cells/well in HepaRG Thaw, Plate, and General Purpose media (HPRG770, Thermo Fisher Scientific), and incubated for 48 hours. 0.5% DMSO was selected as vehicle control to balance the requisite need of DMSO in HepaRG cultures to maintain differentiation (for example, baseline metabolism, proportions of hepatocytes vs. cholangiocytes), while enabling further hepatic receptor pathway activation (for example, PXR and CAR) in response to chemical exposure. 48 hours after plating, the culture medium was replaced with HepaRG Serum-Free Incudtion Media. Cells were exposed to each test chemical in duplicate and maintained in CO2 incubators for another 48 hours. Chemical plates were thawed to room temperature and 200x concentrations of treatment groups were prepared. 8-point conentration-reponse curves were made with the highest exposure at 100 uM, followed by half-log dilutions, all in 0.5% DMSO. Each test plate contained variouse controls, induction positive controls (1mM phenobarbital), cytotoxicity positive controls ([…] aflatoxin B1), vehicle controls (0.5% DMSO), and total lysis controls (0.5% DMSO). Cell morphology images were taken using an Essen IncuCyte FLR automated microscope, with six 96-well plates imaged in about 24 minutes. Images were captured and exported and JPEG files. Spent culture media was transfered to black-well plates for the LDH assay, and remaining media was sorted at -80 C for later use. Cells were treated with RLT buffer and frozen until shipped for gene expression analysis. Total RNA was isolated from the cell suspension in 75 uL of Buffer RLT (Qiagen, Germantown, MD 20874) by Quintiles/Expression Analysis (Durham, NC) using a custom isolation procedure. Total RNA from each plate well was transferred to a preamplification plate. Fluidigm's 96.96 Dynamic ArrayTM (Fluidigm, Amsterdam, the Netherlands) technology was used for gene expression analyses by quantitative reverse transcription polymerase chain reaction (qRT-PCR, performed by Quintiles/Expression Analysis, Durham, NC)89. Standard TaqManTM Assays (Applied Biosystems/ThermoFisher Scientific, Foster City, CA) were used to assess the expression of 93 genes selected based on their selectivity and sensitivity to important hepatic receptors known to be modulated by environmental chemicals; importance in human hepatocyte functionality; and hepatotoxicity. […]

Compound	outcome	AC50
CCCN(CCC)C(=O)SCC	inactive	–
CCOC(=O)C(C)Oc1ccc(Oc2nc3ccc(Cl)cc3o2)cc1 (stereo not given)	inactive	–
N#CSCSc1nc2ccccc2s1	inactive	–
CCCCCOC(=O)COc1cc(N2C(=O)C3=C(CCCC3)C2=O)c(F)cc1Cl	inactive	–
O=C(Nc1ccc([N+](=O)[O-])cc1Cl)c1cc(Cl)ccc1O	–	2.13 µM (active)
CCCCOC(=O)C(C)Oc1ccc(Oc2ccc(C(F)(F)F)cn2)cc1 (stereo not given)	inactive	–
C[C@]12CC[C@@H]3c4ccc(O)cc4C[C@@H](CCCCCCCCCS(=O)CCCC(F)(F)C(F)(F)F)[C@H]3[C@@H]1CC[C@@H]2O (stereo not given in full)	–	22.3 µM (active)
N[C@@H](Cc1cc(I)c(Oc2ccc(O)c(I)c2)c(I)c1)C(=O)O	inactive	–
CC(=O)S[C@@H]1CC2=CC(=O)CC[C@]2(C)[C@H]2CC[C@@]3(C)[C@@H](CC[C@@]34CCC(=O)O4)[C@H]12	inactive	–
CCOC(=O)NCCOc1ccc(Oc2ccccc2)cc1	–	73.1 µM (active)
COC(=O)c1ccc(I)cc1S(=O)(=O)NC(=O)Nc1nc(C)nc(OC)n1	inactive	–
O=C(O)C1(C(=O)Nc2ccc(Cl)cc2Cl)CC1	inactive	–
CCSC(=O)N(CC(C)C)CC(C)C	inactive	–
CCCOC(=O)NCCCN(C)C	inactive	–
C[C@]12C[C@H](O)[C@H]3[C@@H](CCC4=CC(=O)CC[C@@]43C)[C@@H]1CC[C@@H]2C(=O)CO	inactive	–
O=C(c1ccc(O)cc1O)c1ccc(O)cc1O	inactive	–
COCCO	inactive	–
C#CCOC(=O)[C@@H](C)Oc1ccc(Oc2ncc(Cl)cc2F)cc1	inactive	–
C=CCOC(Cn1ccnc1)c1ccc(Cl)cc1Cl (stereo not given)	–	30 µM (active)
CC(C)(C)[C@@H](O)[C@@H](Cc1ccc(Cl)cc1)n1cncn1	inactive	–

Compound	outcome	AC50
Oc1ccc(C(c2ccc(O)cc2)C(Cl)(Cl)Cl)cc1	–	88.5 µM (active)
CCCCOCCOCCOCc1cc2c(cc1CCC)OCO2	inactive	–
COc1c(Cl)ccc(Cl)c1C(=O)O	inactive	–
CCN(CC)C(=O)c1cccc(C)c1	inactive	–
CC(=O)[C@H]1CC[C@H]2[C@@H]3CCC4=CC(=O)CC[C@]4(C)[C@H]3CC[C@]12C	–	27.4 µM (active)
CC(C)CCCCCCc1ccc(O)cc1	inactive	–
CCOC(=O)C(C)Oc1ccc(Oc2cnc3cc(Cl)ccc3n2)cc1 (stereo not given)	inactive	–
S=C(S)NCCNC(=S)S.[Mn+2].[S-]C([S-])=NCCN=C([S-])[S-].[Zn+2]	–	56.2 nM (active) and 104 nM (active) and 174 nM (active)
CCCCC(CC)COC(=O)c1ccccc1C(=O)O (stereo not given)	inactive	–
CN(C)C(=O)Nc1ccc(Cl)c(Cl)c1	–	34.6 µM (active)
C#C[C@]1(O)CC[C@H]2[C@@H]3CCC4=CC(=O)CC[C@@H]4[C@H]3CC[C@@]21CC	inactive	–
CCCOC(=O)c1ccc(C(=O)OCCC)nc1	inactive	–
CCN(Cc1c(F)cccc1Cl)c1c([N+](=O)[O-])cc(C(F)(F)F)cc1[N+](=O)[O-]	–	28.8 µM (active)
S=C([S-])NCCNC(=S)[S-].[Mn+2]	–	0.194 µM (active)
CCCCCCC(C)OC(=O)COc1nc(F)c(Cl)c(N)c1Cl (stereo not given)	inactive	–
CCOC(=O)c1ccc(O)cc1	inactive	–
O=C(c1ccccc1)C1CCCCC1	inactive	–
CCCCOC(=O)[C@@H](C)Oc1ccc(Oc2ccc(C(F)(F)F)cn2)cc1	inactive	–
CCCCC(CC)CN1C(=O)C2C3C=CC(C3)C2C1=O (stereo not given)	–	82.9 µM (active)
CCC(C)OC(=O)N1CCCCC1CCO (stereo not given)	inactive	–
